Assay outcomes from PubChem.
Hits are enriched below; roughly 1% of the tested compounds scored in any of these assays.
VCAM1 TNFa inh – reduces TNF alpha induced VCAM1 expression in HUVEC | hit rate 0.48% among 95,000 | inhibition, % at 2 µM | HUVEC TNFa-induced VCAM-1 immunofluorescence, high-content imaging;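 active means inhibition above the batch mean plus 3 SD, with images confirmed as a hit by eye, cut at about 37% in these data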
F-actin modifier – cytoskeleton assembly modification. HUVEC TNFa F-actin phalloidin imaging, high content. inhibition, % at 2 µM. hit rate 0.18% among 91,000. AID 836;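 active means inhibition above the batch mean plus 3 SD and confirmed as a hit by visual image inspection, cut at about 30% in these data, passing the limit was not always enough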
E-sel TNF inh – TNF alpha driven E-selectin expression inhibition; HUVEC TNFa-induced E-selectin immunofluorescence, high content; inhibition, % at 2 µM; hit rate 0.71% among 120,000; AID 1246;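 active means inhibition above the batch mean plus 3 SD, and confirmed as a hit on visual image review, cut at about 43% in these data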
HUVEC tox TNFa – toxic to HUVEC cells under TNF alpha stimulation | HUVEC TNFalpha-stimulated, Hoechst cell count, imaging | cell count reduction, % at 2 µM | hit rate 0.17% among 93,000 | AID 848;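 active means cell count reduction exceeding the screen mean by over 5 SD, scaled to untreated wells per plate, cut at about 78% in these data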;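 further: cells counted after 24 h of TNF alpha exposure following the 1 h pretreatment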
Hits are given with their value; 0 = inactive; - = not tested or not shown.

SMILES	VCAM1 TNFa inh	F-actin modifier	E-sel TNF inh	HUVEC tox TNFa
CCC(=O)NCC(c1ccco1)N1CCN(c2ccc(OC)cc2)CC1 (stereo unspecified)	-	-	0	-
N=C(N)SCc1nc2ccccc2c(=O)n1-c1ccccc1	-	-	61	-
CCOc1nnnc2c1sc1nc(N3CCOCC3)c3c(c12)CCCC3	0	0	0	0
CCOc1ccc2[nH]c(=O)c(CN(CCO)C(=O)c3ccccc3F)cc2c1	0	0	0	0
COc1ccccc1N1CCN(C(=O)c2ccc(Br)s2)CC1	-	-	80	-
COc1ccc(-c2noc(CN3CCOCC3)n2)cc1OC	0	0	0	0
COc1cccc(Nc2nc(C)cc(C)c2C#N)c1	0	0	0	0
COc1ccc(-c2nnc3n2N=C(C)CS3)cc1	0	0	0	0
Cc1cccc(N2CCN(c3nnnn3-c3ccccc3)CC2C)c1 (stereo unspecified)	0	0	0	0
COc1cc(NC(=O)CN2CCCCC2)c(C)cc1[N+](=O)[O-]	-	-	0	-
COc1ccc(C2C(C(=O)N3CCN(c4ccccc4)CC3)c3ccccc3C(=O)N2C)cc1 (stereo unspecified)	0	0	0	0
Cc1nnc(SCC(=O)N2CC(=O)Nc3ccccc32)n1C	0	0	64	0
Cc1ccc(NC(=O)Nc2ccc3c(c2)N(C)C(=O)CS3)nc1	0	0	94.1	0
O=C(NCc1cccs1)c1nc2c(nnn2Cc2ccccc2Cl)c(=O)[nH]1	54.2	0	-	0
CCCCCc1nc2ccccc2c(=O)n1NC(=O)c1c(O)c2cccc3c2n(c1=O)CCC3	0	0	71.5	0
CCOC(=O)C(C)(C)N(Cc1ccc(Cl)cc1)S(=O)(=O)c1ccc(Cl)c([N+](=O)[O-])c1	-	-	0	-
COc1ccc2c(c1)CCc1c(C(=O)N3CC4(C)CC3CC(C)(C)C4)noc1-2 (stereo unspecified)	91	0	0	0
CC(C)(CO)NC(=O)CCCOc1ccc(Cl)cc1Cl	93	0	0	0
Cc1cc(NC(=O)CSc2nc3ccc(Cl)cc3[nH]2)no1	0	0	0	0
CCCCOc1ccc(NC2=NC3(CCCC3)N=C(N)N2)cc1	0	0	0	0
COc1ccc(-c2cc3ccccc3oc2=O)cc1NC(=O)c1ccc([N+](=O)[O-])o1	74	0	0	-
Cc1cc[n+](-c2nc([O-])n(-c3ccccc3)c2C=O)cc1	0	0	0	0
O=C(CN1CCN(S(=O)(=O)c2ccc3ccccc3c2)CC1)Nc1ccc2c(c1)CCC2	-	-	0	-
CCOC(=O)c1cnc(C(C)(C)C)[nH]c1=O	0	0	0	0
COc1ccc(C2=Nn3c(nnc3-c3ccc(OC)cc3)SC2)cc1	40	0	0	0
SMILES	VCAM1 TNFa inh	F-actin modifier	E-sel TNF inh	HUVEC tox TNFa
NC1=Nc2cccc3cccc1c23	-	-	0	-
O=C(CN(C(=O)c1cc2c(s1)CCC2)C1CCCC1)NCc1cccs1	0	0	0	0
Cc1cc(C)cc(NC(=S)NC2CC3CCCC(C2)N3C2CC2)c1 (stereo unspecified)	-	-	100	-
O=C1NC2=C(C(=O)CCC2)C(c2ccc3ncccc3c2)N1 (stereo unspecified)	0	0	0	0
CCOc1ccc2nc(NC(=O)CSC3=NCCS3)sc2c1	0	0	0	0
CN(C)C(=S)NC1CCS(=O)(=O)C1 (stereo unspecified)	-	-	0	-
O=C(c1cccn2c(=O)c3cc(Br)ccc3nc12)N1CCN(c2ccccn2)CC1	0	-	0	0
CN(CCOC(=O)c1ccc2c(c1)OCCO2)Cc1ccccc1	0	0	0	0
CCOC(=O)c1cccc(NC(=O)CSc2nnc(-c3ccoc3C)n2CCOC)c1	0	0	100	91
O=C(N/N=C/c1ccc(C(F)(F)F)cc1)c1ccc(O)cc1	-	-	78	-
CCC(=O)Nc1cccc(NC(=O)c2cccc([N+](=O)[O-])c2)c1	0	0	0	0
CCNc1nc(C)nc2c1oc1ccccc12	0	0	-	92
CN(C)CCNC(=S)Nc1ccc(Br)cc1	-	-	0	-
Cn1c(CCNC(=O)c2ccc(Cl)c(Cl)c2)nnc1SCc1ccc(Cl)c(Cl)c1	0	0	100	0
Cc1ccnc(SCCn2c(N3CC(C)CC(C)C3)nc3c2c(=O)n(C)c(=O)n3C)n1 (stereo unspecified)	0	0	-	0
CC(=O)N1CCc2cc(Br)cc(S(=O)(=O)NCCCN3CCC(C)CC3)c21	0	0	0	0
CC1CCCN(c2ccc(C(=O)Nc3cccnc3)cc2[N+](=O)[O-])C1 (stereo unspecified)	-	-	0	-
COc1cc(C(=O)N/N=C/c2ccsc2C)cc(OC)c1OC	57	0	0	0
COC(=O)c1ccc(CSc2nnc(-c3ccncc3)n2Cc2ccccc2)o1	0	76	0	0
COc1cccc(C(=O)Nc2cccc(-c3nc4ncccc4o3)c2C)c1	94	0	-	0
CCOc1ccc(-n2c(SCC(=O)Nc3ccc(OC)cc3)nc3c(c2=O)SCC3)cc1	59.5	0	0	81.7
C=C1C(=O)[C@@]23[C@H](O)C[C@@H]4C(C)(C)CC[C@H](O)[C@@]4(C)[C@@H]2CC[C@@H]1[C@H]3O	-	-	58	-
CCC(=O)N1c2ccc(S(=O)(=O)CCC(=O)NC3CCCC3)cc2CC1C (stereo unspecified)	0	0	0	0
COc1ccc(OC)c(NS(=O)(=O)c2ccc(N3CCCC3=O)cc2)c1	41	0	-	0
COc1ccc(Nc2nc(C)cc(C)c2C#N)cc1OC	0	0	59	0
SMILES	VCAM1 TNFa inh	F-actin modifier	E-sel TNF inh	HUVEC tox TNFa
NC(=O)c1c(NC(=O)Cc2cccs2)sc2c1CCC2	92	0	0	0
CC(C)C(OC(=O)c1ccco1)C(=O)NC1CCCCC1 (stereo unspecified)	0	0	0	0
CC(C)CCNC(=O)c1nnc(Cc2ccc(Cl)cc2)o1	0	0	70	0
COc1cc2c(cc1NC(=O)Nc1ccccc1)oc1ccccc12	0	0	100	0
COc1cccc(-c2cnc(NCc3cc(Cl)ccc3O)n2C)c1	0	0	60	0
CCC(=O)OC1c2ccccc2C(=O)N1Cc1ccccc1 (stereo unspecified)	0	0	-	0
Cc1ccc(C2CC(=O)N(c3ccc(F)cc3)C3=C2C(=O)CCC3)cc1 (stereo unspecified)	0	0	100	0
Cc1ccc(C2/C(=C(\O)c3cnn(-c4ccccc4)c3C)C(=O)C(=O)N2CCN(C)C)o1 (stereo unspecified)	0	0	0	91
NC1=CC(=O)c2cccc3cccc1c23	43	-	-	0
O=C1c2oc3ccccc3c(=O)c2C(c2cccc(O)c2)N1CCCN1CCOCC1 (stereo unspecified)	0	0	0	0
COc1ccc(C(=O)NC(=S)NCc2ccc(-c3nc4ccccc4o3)cc2)cc1OC	0	0	0	0
CCC(=O)N1c2ccc(S(=O)(=O)CCC(=O)N3CCn4c3nc3ccccc34)cc2CC1C (stereo unspecified)	83	0	0	84
COc1ccc(C2=Nn3c(nnc3-c3ccccc3OC)SC2)cc1OC	48	-	0	0
CC(C)CCN(C(=O)Nc1ccc(Cl)cc1)C1CCN(C(C)C)CC1	-	-	0	-
NC(=O)C1CCN(c2ncc(C(F)(F)F)cc2Cl)CC1	-	-	0	-
CCOc1ccccc1NC(=O)/C(C#N)=C/c1c(C)nn(-c2ccc(F)cc2)c1Cl	-	-	0	-
O=C(Cn1cncn1)NCc1ccccc1Br	0	0	0	0
